{"source": "the supplement of paper PMC8728848", "test_in_all_cases": "glycan array binding signal (z-score within array); higher = stronger binding", "conditions_in_all_cases": "glycan notation: IUPAC condensed, linker removed", "key": {"[1]": {"biological_target": "GlcNAc(b1-3)Gal(b1-4)GlcNAc(b1-3)Gal(b1-4)GlcNAc(b1-2)Man(a1-3)[GlcNAc(b1-3)Gal(b1-4)GlcNAc(b1-3)Gal(b1-4)GlcNAc(b1-2)Man(a1-6)]Man(b1-4)GlcNAc(b1-4)GlcNAc", "how_it_was_run": "(§1)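 Glycan array data were curated from 3228 arrays in the Consortium for Functional Glycomics database and kept only where the protein sequence was available. Glycan names were converted to IUPAC-condensed notation, and columns mapping to the same glycan were averaged. The binding signal is a within-array Z-score, averaged across arrays of the same protein sequence at different concentrations or buffers and across linkers. Negative Z-scores can be read as non-binding.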"}, "[2]": {"biological_target": "GlcNAc(b1-3)Gal(b1-4)GlcNAc(b1-3)Gal(b1-4)GlcNAc(b1-3)Gal(b1-4)GlcNAc(b1-2)Man(a1-3)[GlcNAc(b1-3)Gal(b1-4)GlcNAc(b1-3)Gal(b1-4)GlcNAc(b1-3)Gal(b1-4)GlcNAc(b1-2)Man(a1-6)]Man(b1-4)GlcNAc(b1-4)[Fuc(a1-6)]GlcNAc", "how_it_was_run": "as §1"}, "[3]": {"biological_target": "GlcNAc(b1-3)Gal(b1-4)GlcNAc(b1-3)Gal(b1-4)GlcNAc(b1-3)Gal(b1-4)GlcNAc(b1-2)[GlcNAc(b1-3)Gal(b1-4)GlcNAc(b1-3)Gal(b1-4)GlcNAc(b1-3)Gal(b1-4)GlcNAc(b1-6)]Man(a1-6)[GlcNAc(b1-3)Gal(b1-4)GlcNAc(b1-3)Gal(b1-4)GlcNAc(b1-3)Gal(b1-4)GlcNAc(b1-2)Man(a1-3)]Man(b1-4)GlcNAc(b1-4)[Fuc(a1-6)]GlcNAc", "how_it_was_run": "as §1"}, "[4]": {"biological_target": "GlcNAc(b1-4)GlcNAc(b1-4)GlcNAc(b1-4)GlcNAc(b1-4)GlcNAc(b1-4)GlcNAc", "how_it_was_run": "as §1"}, "[5]": {"biological_target": "GlcNAc6S(b1-3)Gal(b1-4)GlcNAc", "how_it_was_run": "as §1"}, "Kdn(a2-3)Gal(b1-4)GlcNAc": {"biological_target": "Kdn(a2-3)Gal(b1-4)GlcNAc", "how_it_was_run": "as §1"}, "[6]": {"biological_target": "Man(a1-2)Man(a1-6)[Man(a1-3)]Man(a1-6)[Man(a1-2)Man(a1-2)Man(a1-3)]Man", "how_it_was_run": "as §1"}, "[7]": {"biological_target": "Neu5Ac(a2-3)Gal(b1-3)GlcNAc(b1-2)Man(a1-3)[Neu5Ac(a2-3)Gal(b1-3)GlcNAc(b1-2)Man(a1-6)]Man(b1-4)GlcNAc(b1-4)GlcNAc", "how_it_was_run": "as §1"}, "[8]": {"biological_target": "Neu5Ac(a2-3)Gal(b1-3)[Fuc(a1-4)]GlcNAc(b1-3)Gal(b1-3)[Fuc(a1-4)]GlcNAc", "how_it_was_run": "as §1"}, "[9]": {"biological_target": "Neu5Ac(a2-3)Gal(b1-4)GlcNAc(b1-2)[Neu5Ac(a2-3)Gal(b1-4)GlcNAc(b1-6)]Man(a1-6)[Neu5Ac(a2-3)Gal(b1-4)GlcNAc(b1-2)Man(a1-3)][GlcNAc(b1-4)]Man(b1-4)GlcNAc(b1-4)GlcNAc", "how_it_was_run": "as §1"}, "[10]": {"biological_target": "Neu5Ac(a2-3)Gal(b1-4)GlcNAc(b1-3)Gal(b1-4)GlcNAc(b1-6)[Gal(b1-3)]GalNAc", "how_it_was_run": "as §1"}, "[11]": {"biological_target": "Neu5Ac(a2-3)[GalNAc(b1-4)]Gal(b1-4)GlcNAc(b1-3)GalNAc", "how_it_was_run": "as §1"}, "Neu5Ac(a2-6)Gal": {"biological_target": "Neu5Ac(a2-6)Gal", "how_it_was_run": "as §1"}, "[12]": {"biological_target": "Neu5Ac(a2-6)Gal(b1-3)GlcNAc(b1-3)[Gal(b1-4)GlcNAc(b1-6)]Gal(b1-4)Glc", "how_it_was_run": "as §1"}, "[13]": {"biological_target": "Neu5Ac(a2-6)Gal(b1-4)GlcNAc", "how_it_was_run": "as §1"}, "[14]": {"biological_target": "Neu5Ac(a2-6)Gal(b1-4)GlcNAc(b1-2)Man(a1-3)Man(b1-4)GlcNAc(b1-4)GlcNAc", "how_it_was_run": "as §1"}, "[15]": {"biological_target": "Neu5Ac(a2-6)Gal(b1-4)GlcNAc(b1-2)Man(a1-3)[Neu5Ac(a2-6)Gal(b1-4)GlcNAc(b1-2)Man(a1-6)]Man(b1-4)GlcNAc(b1-4)GlcNAc", "how_it_was_run": "as §1"}, "[16]": {"biological_target": "Neu5Ac(a2-6)Gal(b1-4)GlcNAc(b1-3)Gal(b1-4)GlcNAc(b1-3)Gal(b1-4)GlcNAc(b1-2)Man(a1-3)[Neu5Ac(a2-6)Gal(b1-4)GlcNAc(b1-3)Gal(b1-4)GlcNAc(b1-3)Gal(b1-4)GlcNAc(b1-2)Man(a1-6)]GalNAc", "how_it_was_run": "as §1"}, "[17]": {"biological_target": "Neu5Ac(a2-6)Gal(b1-4)GlcNAc(b1-3)GalNAc", "how_it_was_run": "as §1"}, "[18]": {"biological_target": "Neu5Ac(a2-6)Gal(b1-4)GlcNAc(b1-6)[Gal(b1-3)]GalNAc", "how_it_was_run": "as §1"}, "Neu5Ac(a2-6)GalNAc": {"biological_target": "Neu5Ac(a2-6)GalNAc", "how_it_was_run": "as §1"}, "[19]": {"biological_target": "Neu5Ac(a2-6)GlcNAc(b1-4)GlcNAc(b1-4)GlcNAc", "how_it_was_run": "as §1"}, "Neu5Ac(a2-8)Neu5Ac": {"biological_target": "Neu5Ac(a2-8)Neu5Ac", "how_it_was_run": "as §1"}, "[20]": {"biological_target": "Neu5Ac(a2-8)Neu5Ac(a2-3)Gal(b1-4)Glc", "how_it_was_run": "as §1"}, "[21]": {"biological_target": "Neu5Ac(a2-8)Neu5Gc(a2-3)Gal(b1-4)GlcNAc", "how_it_was_run": "as §1"}, "[22]": {"biological_target": "Neu5Gc(a2-3)Gal(b1-4)GlcNAc(b1-3)Gal(b1-4)GlcNAc(b1-2)Man(a1-3)[Neu5Gc(a2-3)Gal(b1-4)GlcNAc(b1-3)Gal(b1-4)GlcNAc(b1-2)Man(a1-6)]Man(b1-4)GlcNAc(b1-4)GlcNAc", "how_it_was_run": "as §1"}, "[23]": {"biological_target": "Neu5Gc(a2-8)Neu5Gc(a2-6)Gal(b1-4)GlcNAc", "how_it_was_run": "as §1"}}, "note": "The full list was thinned out, with the strongest signals kept by preference."}
{"binder": "HopZSSI-T (Helicobacter pylori), B5Z6D0 (protein) MGSSHHHHHHSSGLVPRGSHMENLYFQGEDNGFFISAGYQIGEAAQMVKNTGELKKLSDTYENLSNLLTNFNNLNQAVTNASSPSEINAAIDNLKANTQGLTGEKTNSPAYQAVYLALNAAVGLWNVIAYNVQCGPGNSSQQSVTFEGQPGHNSSSINCNLTGYNNGVSGPLSIDNFKQLNQAYQVLQQALKQGVPVLNNTNQKIEVKVTTQTNGQSSKETTTTTTTNDAQTLLQEASKMIDVLTTNCPWVNHNPGQNGGAPWGLIRQECVSGFATEFSAVTSMIKNAQEIVTQAQSLNANQNNQNAPQDFNPYTSADRAFAQNMLNHAQAQAKILELADQMKKDLNTIPSQFITNYLAACRIDGTTPSQGVTNNTWGAGCAYVEETITALNNSLAHFGTQAEQIKQSELLARTILDFRGSLSTLNSTYNSITTTASNTPNSPFLKNLISQSTNPNNPGGLQAVYQVNQSAYSQLLSATQELGHNPFRRIGLISSQT", "values": [{"measurement": "glycan array binding signal (z-score)", "setting": "[1]", "result": 1.48}, {"measurement": "glycan array binding signal (z-score)", "setting": "[2]", "result": 1.5}, {"measurement": "glycan array binding signal (z-score)", "setting": "[3]", "result": 1.12}, {"measurement": "glycan array binding signal (z-score)", "setting": "[4]", "result": -0.476}, {"measurement": "glycan array binding signal (z-score)", "setting": "[5]", "result": -0.089}, {"measurement": "glycan array binding signal (z-score)", "setting": "Kdn(a2-3)Gal(b1-4)GlcNAc", "result": 0.049}, {"measurement": "glycan array binding signal (z-score)", "setting": "[6]", "result": -0.645}, {"measurement": "glycan array binding signal (z-score)", "setting": "[7]", "result": -0.396}, {"measurement": "glycan array binding signal (z-score)", "setting": "[8]", "result": -0.391}, {"measurement": "glycan array binding signal (z-score)", "setting": "[9]", "result": 0.342}, {"measurement": "glycan array binding signal (z-score)", "setting": "[10]", "result": 0.966}, {"measurement": "glycan array binding signal (z-score)", "setting": "[11]", "result": 0.891}, {"measurement": "glycan array binding signal (z-score)", "setting": "Neu5Ac(a2-6)Gal", "result": 0.007}, {"measurement": "glycan array binding signal (z-score)", "setting": "[12]", "result": -0.472}, {"measurement": "glycan array binding signal (z-score)", "setting": "[13]", "result": -0.343}, {"measurement": "glycan array binding signal (z-score)", "setting": "[14]", "result": -0.42}, {"measurement": "glycan array binding signal (z-score)", "setting": "[15]", "result": -0.19}, {"measurement": "glycan array binding signal (z-score)", "setting": "[16]", "result": 0.709}, {"measurement": "glycan array binding signal (z-score)", "setting": "[17]", "result": 0.356}, {"measurement": "glycan array binding signal (z-score)", "setting": "[18]", "result": 3.23}, {"measurement": "glycan array binding signal (z-score)", "setting": "Neu5Ac(a2-6)GalNAc", "result": 2.01}, {"measurement": "glycan array binding signal (z-score)", "setting": "[19]", "result": -0.141}, {"measurement": "glycan array binding signal (z-score)", "setting": "Neu5Ac(a2-8)Neu5Ac", "result": 0.598}, {"measurement": "glycan array binding signal (z-score)", "setting": "[20]", "result": -0.031}, {"measurement": "glycan array binding signal (z-score)", "setting": "[21]", "result": -0.272}, {"measurement": "glycan array binding signal (z-score)", "setting": "[22]", "result": 1.53}, {"measurement": "glycan array binding signal (z-score)", "setting": "[23]", "result": 0.181}]}
